Bioassay records (PubChem BioAssay)
Pol iota inh: DNA polymerase iota (human) inhibition; Q9UNA4; Pol iota fluorescent replication assay, 10 min; Potency, µM (highest dose often 115 µM), for inactives: at the highest dose activity, negative = inhibition, usual class: inhibitors; 390,000 tested, 1% active; AID 588590
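Fluorescent replication assay read twice, at 0 min and 10 min after adding 50 nM (final) substrate. Enzyme (10 nM) and compounds were first incubated 15 min at room temperature; enzyme-free buffer wells were negative controls.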
POLB inh: blocks human DNA polymerase beta activity; Potency, µM (titrated, usually from 114 µM), for inactives: at the highest dose activity change, negative = inhibition, most hits filed as inhibitors; Pol beta primer extension/strand displacement, fluorescence kinetic; P06746; 340,000 tested, 1.3% active; further: on the % scale 0 is the no-effect control and ±100 the full control effect
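Curves were derived by four-parameter Hill fits of normalized qHTS data. The kinetic fluorescent primer-extension read was taken at 0 and 10 min after 50 nM substrate, following a 15 min room-temperature preincubation of 10 nM enzyme with compounds.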
Pol kappa inh: DNA polymerase kappa (human) inhibition. Q9UBT6. purified Pol kappa, fluorescent DNA synthesis assay, 10 min. Potency, µM (series often up to 107 µM), for inactives: top-dose activity, negative = inhibition, actives largely listed as inhibitors. 400,000 tested, 0.53% active. AID 588579; further: on the % scale 0 is the no-effect control and ±100 the full control effect
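10 nM Pol kappa preincubated 15 min at room temperature with compounds, then reaction started with substrate at 50 nM final. Fluorescence read kinetically at 0 and 10 min; buffer-only wells served as negative control.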
WRN helicase inh: inhibitors of human WRN helicase; Q14191; WRN helicase unwinding, fluorescent forked duplex, kinetic; Potency, µM (highest dose often 114 µM), for the others: top-dose activity change, negative = inhibition, actives largely listed as inhibitors; 360,000 tested, 0.46% active; AID 651768; further: on the % scale 0 is the no-effect control and ±100 the full control effect; nearly all actives have a fitted effect of over 55% in size
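Screening of the MLSMR collection measured strand separation of a quenched forked DNA duplex (100 nM) by 20 nM WRN with 2 mM ATP, all final. Compounds were preincubated with enzyme 15 min at room temperature.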
Pol eta inh: blocks human DNA polymerase eta activity | recombinant Pol eta, fluorescent DNA replication assay | Potency, µM (titrated, usually from 114 µM), for inactives: at the highest dose activity change, negative = inhibition, usual class: inhibitors | 390,000 tested, 1.2% active; further: on the % scale 0 is the no-effect control and ±100 the full control effect
Target sequence (Q9Y253 whole entry, looked up): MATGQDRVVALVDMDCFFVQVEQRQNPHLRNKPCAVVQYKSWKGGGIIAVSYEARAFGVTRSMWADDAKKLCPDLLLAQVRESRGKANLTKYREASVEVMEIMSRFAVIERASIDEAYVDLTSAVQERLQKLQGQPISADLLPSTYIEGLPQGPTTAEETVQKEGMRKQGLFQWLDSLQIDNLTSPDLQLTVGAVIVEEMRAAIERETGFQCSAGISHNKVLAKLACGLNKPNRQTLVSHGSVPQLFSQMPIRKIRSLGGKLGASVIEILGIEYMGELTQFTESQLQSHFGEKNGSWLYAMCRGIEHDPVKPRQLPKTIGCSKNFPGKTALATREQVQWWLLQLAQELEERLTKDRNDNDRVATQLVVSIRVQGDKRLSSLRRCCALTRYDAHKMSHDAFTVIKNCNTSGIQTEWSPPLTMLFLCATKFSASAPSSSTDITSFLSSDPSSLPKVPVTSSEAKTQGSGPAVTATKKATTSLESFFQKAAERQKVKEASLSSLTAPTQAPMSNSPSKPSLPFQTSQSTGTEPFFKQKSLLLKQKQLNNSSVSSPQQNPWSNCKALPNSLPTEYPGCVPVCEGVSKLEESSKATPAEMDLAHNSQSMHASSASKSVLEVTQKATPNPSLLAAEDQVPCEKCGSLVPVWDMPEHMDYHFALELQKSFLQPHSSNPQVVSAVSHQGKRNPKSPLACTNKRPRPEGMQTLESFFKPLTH
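Pol eta at 10 nM preincubated with compounds 15 min at room temperature; reaction started with fluorescent substrate (50 nM final) and read kinetically at 0 and 10 min.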
FEN1 inh-1: inhibitors of human flap endonuclease 1. P39748. 390,000 tested, 0.35% active. Potency, µM (titrated, usually from 114 µM), inactives show top-dose activity change, negative = inhibition, actives largely listed as inhibitors. Recombinant FEN1 flap cleavage, fluorescence, 15 min. AID 588795; further: on the % scale 0 is the no-effect control and ±100 the full control effect; nearly all actives have a fitted effect of over 65% in size
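Enzyme 10 nM, 15 min RT preincubation with compound; start with substrate 50 nM final; reads at 0 and 15 min; qHTS titration, four-parameter Hill fit.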
FEN1 inh-2: confirmation of human FEN1 inhibitors | Potency, µM, hits mostly inhibitors | shares compounds with FEN1 inh-1 | 880 tested, 79% active | FEN1 flap cleavage, TAMRA/BHQ2 fluorogenic DNA substrate | AID 720498; further: nearly all actives have a fitted effect of over 60% in size
Active calls of the source: *; ? = inconclusive; / = no result given; [ ] = another dose, or the depositor's remark. An excerpt weighted towards active compounds, which were near 2.4% of everything screened. The call rests on the fitted dose curve; in most records, active means well fitted curve in the direction sought with a large enough effect; inconclusive means small, poorly fitted or top-dose-only effect, or another doubt; inactive means no such curve, though single readings can be large; an effect the other way counts as inactive or inconclusive. Potency means the concentration at half of the fitted maximal effect.

SMILES	Pol iota inh	POLB inh	Pol kappa inh	WRN helicase inh	Pol eta inh	FEN1 inh-1	FEN1 inh-2
C/C(=N\NC(=O)c1ccc(OC2OCCOC2Oc2ccc(C(=O)N/N=C(\C)c3ccncc3)cc2)cc1)c1ccncc1 (stereo not drawn)	?	?	2%	-1%	?	-33%	67*
CCOC(=O)c1sc(NC(=O)c2nc3ncccn3n2)c(C(=O)OC)c1C	-4%	16%	-16%	/	-10%	-16%	/
COc1ccccc1CNC(=O)c1c[nH]c2ccc(S(=O)(=O)Nc3cc(C)cc(C)c3)cc2c1=O	-14%	5%	-16%[60.1 µM]	/	-15%	-24%	/
O=C(COc1cccc2ccccc12)N/N=C/c1ccccc1OCc1ccc(C(=O)O)cc1	23%	89µM*	-25%	-8%[11.6 µM]	79µM*	?	85*
COc1cc(-c2ccc3ncnc(NCc4nc(C)cs4)c3c2)cc(OC)c1OC	/	/	/	/	/	/	?
CCOC(=O)C1=C(CSc2nc3c(cc2C#N)CN(C)CC3)OC(N)=C(C#N)C1c1ccc(Cl)cc1 (stereo not drawn)	?	19%	?	?	?	-9%	/
COC(=O)c1ccc(O)cc1	137%	35%	-4%	-5%	-16%	7%	/
CCn1cc(C(=O)N(C)c2ccc(C(C)C)cc2)c2cc(OC)c(OC)cc2c1=O	7%	0%	-23%	/	-12%	16%	/
CN(C)S(=O)(=O)c1cccc(NC(=O)COC(=O)c2ccc([N+](=O)[O-])o2)c1	10%	-16%	-17%	-5%[57.1 µM]	?	50µM*	19*
Cc1ccc2nc(N=C(N)N)nc(C)c2c1	48%	-9%	10%	41%	-6%	50µM*	34*
CCN(CC)CCCNc1nc2ccccc2c2nc(-c3ccncc3)nn12	?	35µM*	?	-2%[11.6 µM]	20%	45µM*	21*
CSc1nc2[nH]c(=O)n(O)c(=O)c2n1Cc1ccccc1	36%	/	-14%	6%[11.6 µM]	?	-105%	0.021*
CC1CCCN(S(=O)(=O)c2cc3c(cc2Cl)NC(=O)CO3)C1 (stereo not drawn)	-3%	14%	-2%	/	-4%	-1%	/
COc1cc(/C=C2\SC(=S)N(C(Cc3ccccc3)C(=O)O)C2=O)ccc1O (stereo not drawn)	?	50µM*	?	50µM*	?	?	?
CC1=[N+](C)c2c(ccc3cccnc23)C1(C)C	53%	25µM*	-11%	56µM*	-12%	45µM*	43*
CC(NC(=O)COC(=O)c1ccc([N+](=O)[O-])o1)c1ccccc1 (stereo not drawn)	?	/	-25%	13%	89µM*	?	15*
CC(=O)c1cccc(NC(=O)c2cccc(N3C(=O)c4ccccc4C3=O)c2)c1	-10%	?	4%	?	?	?	?
CCN1CCCC1CNC(=O)c1cc2c(-c3ccc(Cl)cc3)nn(C)c2s1 (stereo not drawn)	?	35µM*	-20%	37%	4%	50µM*	43*
CC[n+]1c(/C=C/c2ccc(OC(C)=O)c(OC)c2)ccc2ccccc21	11%	11%	6%	-6%	-9%	?	/
Cc1ccc(Nc2c([N+](=O)[O-])ccc3nonc23)c(C)c1	5%	8%	-16%	-5%	-25%	12%	/
COc1ccc2c(c1)c(/C=C/c1cc[n+](C)cc1)cn2C	?	89µM*	-19%	-36%	-15%	?	43*
COC(=O)c1ccccc1-c1ccc(/C=C2\C(=O)N(c3ccccc3)N=C2c2ccccc2)o1	0%	23%	9%	-2%	-9%	-3%	/
CC1=CN2C(=N)/C(=C/c3ccco3)C(=O)N=C2S1	-19%	?	-21%	?	?	3%	/
CC(=O)c1ccccc1NC(=O)CSc1nnc2ccccn12	/	4%	/	/	/	/	/
